The text below walks through data of PubChem BioAssay (EPA / NIEHS).

Inconclusive results are not listed. The source made the active and inactive calls. Rule for the calls: active = hit-call score of the fitted dose curve at least 0.9, where 1 is the maximum; inconclusive = response in the unintended direction; inactive = score below 0.9.

Estrogen receptor (Homo sapiens) + Estrogen receptor beta (Homo sapiens), sequence (P03372 whole entry, looked up, the tested form may be a part): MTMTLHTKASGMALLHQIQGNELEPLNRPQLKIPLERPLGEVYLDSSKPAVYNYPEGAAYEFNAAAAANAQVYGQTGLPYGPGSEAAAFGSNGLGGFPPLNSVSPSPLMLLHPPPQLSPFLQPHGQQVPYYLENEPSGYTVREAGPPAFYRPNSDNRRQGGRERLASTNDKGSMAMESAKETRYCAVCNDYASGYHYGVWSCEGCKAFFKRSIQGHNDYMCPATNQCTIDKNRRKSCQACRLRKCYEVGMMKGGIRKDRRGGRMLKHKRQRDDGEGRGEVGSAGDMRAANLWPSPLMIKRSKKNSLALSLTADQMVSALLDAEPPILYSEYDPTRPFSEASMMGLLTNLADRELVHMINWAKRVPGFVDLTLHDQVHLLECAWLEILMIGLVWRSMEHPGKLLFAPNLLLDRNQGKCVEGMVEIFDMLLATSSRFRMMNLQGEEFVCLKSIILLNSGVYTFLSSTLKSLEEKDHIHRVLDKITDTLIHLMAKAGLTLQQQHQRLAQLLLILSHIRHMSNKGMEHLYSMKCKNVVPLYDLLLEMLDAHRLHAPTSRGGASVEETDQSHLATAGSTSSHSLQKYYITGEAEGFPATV
Estrogen receptor (Homo sapiens) + Estrogen receptor beta (Homo sapiens), sequence (Q92731 whole entry, looked up, the tested form may be a part): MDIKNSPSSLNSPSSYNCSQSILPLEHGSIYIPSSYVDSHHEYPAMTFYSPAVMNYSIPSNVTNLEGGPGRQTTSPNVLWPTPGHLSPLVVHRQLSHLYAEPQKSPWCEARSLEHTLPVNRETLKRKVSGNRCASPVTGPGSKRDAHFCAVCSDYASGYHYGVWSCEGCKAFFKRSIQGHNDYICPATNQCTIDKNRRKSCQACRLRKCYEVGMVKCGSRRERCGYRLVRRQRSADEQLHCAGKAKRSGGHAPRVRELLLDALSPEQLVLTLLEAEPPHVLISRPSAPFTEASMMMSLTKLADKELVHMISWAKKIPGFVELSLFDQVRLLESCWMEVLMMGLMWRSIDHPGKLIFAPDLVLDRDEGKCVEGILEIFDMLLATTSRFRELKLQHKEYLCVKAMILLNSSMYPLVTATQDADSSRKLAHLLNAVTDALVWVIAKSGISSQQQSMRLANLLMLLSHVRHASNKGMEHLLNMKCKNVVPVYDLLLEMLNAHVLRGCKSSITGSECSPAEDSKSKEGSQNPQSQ

For this assay, the target named is Estrogen receptor (Homo sapiens) + Estrogen receptor beta (Homo sapiens) (UniProt P03372+Q92731). Briefly: OT_ER_ERaERb_0480: Odyssey Thera (OT) 8-hour HEK293T Protein-Complementation Assay for Estrogen Receptor-alpha/-beta Heterodimer (AID 2283352). The method, then:
OT_ER_ERaERb_0480 is a cell-based assay that uses HEK293T, a human kidney cell line, with measurements taken at 8 hours after chemical dosing in a 384-well plate.OT_ER_ERaERb_0480 is one of one assay component(s) measured or calculated from the OT_ER_ERaERb_0480 assay. It is designed to make measurements of protein fragment complementation, a form of binding reporter, as detected with fluorescence intensity signals by Protein-fragment Complementation technology.Data from the assay component OT_ER_ERaERb_0480 was analyzed into 1 assay endpoint. This assay endpoint, OT_ER_ERaERb_0480, was analyzed in the positive analysis fitting direction relative to DMSO as the negative control and baseline of activity. Using a type of binding reporter, measures of receptor for gain-of-signal activity can be used to understand the binding at the pathway-level as they relate to the gene ESR1 and ESR2. Furthermore, this assay endpoint can be referred to as a primary readout, because the performed assay has only produced 1 assay endpoint. To generalize the intended target to other relatable targets, this assay endpoint is annotated to the nuclear receptor intended target family, where the subfamily is steroidal.
Protein-fragment complementation assay, or PCA, is a method for the identification and quantification of protein-protein interactions. In the PCA, the proteins of interest ("bait" and "prey") are each covalently linked to fragments of a third protein (e.g. DHFR, which acts as a "reporter"). Interaction between the bait and the prey proteins brings the fragments of the reporter protein in close proximity to allow them to form a functional reporter protein whose activity can be measured. […] Fluorescent signal in the basal state of the assay is very low and is primarily punctuate and cytoplasmic. Modulation of this assay is quantified as an increase in mean fluorescence intensity in the nucleus (for agonists) or in the nucleus and cytoplasm (antagonists) relative to vehicle controls, and can be quantified on a high content imaging device or a laser scanning cytometer. The latter instrument is favored for this assay because of the rapid mode of data acquisition, the ability to acquire data from the entire cell population in a well (as opposed to a fraction of the well on the high content devices) and the larger dynamic range typically achieved with this instrument. To assess sensitivity of the ER alpha/ER beta LBD assay to ligand, cells were treated with the ER agonist 17- beta-estradiol (E2) in 10-point concentration- response format for 8 hours and monitored response on a laser scanning plate cytometer (Acumen eX3; TTP Lab Tech).
`C=C(C)CN(CC)c1c([N+](=O)[O-])cc(C(F)(F)F)cc1[N+](=O)[O-]`: the concentration at half-maximal activity (AC50) is 50 µM (active).
Turning to `CCCC(=NOCC)C1=C(O)CC(CC(C)SCC)CC1=O` (stereo not given), the outcome was inactive.
In the case of `CC1(C)CON(Cc2ccccc2Cl)C1=O`, the outcome was inactive.
Regarding `CC1(C)C(C(=O)OC(C#N)c2cccc(Oc3ccccc3)c2)C1(C)C` (stereo not given), the outcome was inactive.
The same measure, in the same setting: next, `CC(C)N1C(=O)N(c2ccccc2)CSC1=NC(C)(C)C`: “inactive”; `Clc1cccc(C(Cl)(Cl)Cl)n1`: “inactive”.
Same read-out and setting: under `CCC(C)n1c(=O)[nH]c(C)c(Br)c1=O` (stereo not given) stands “inactive”; under `O=C1C2CC=CCC2C(=O)N1SC(Cl)(Cl)Cl` (stereo not given), “inactive”.
As to `COP(=O)(OC)O/C(C)=C/C(=O)N(C)C`, the result was inactive.
For the compound `C=CCOC(=O)C(C)(C)OC(=O)c1cc(-n2c(=O)cc(C(F)(F)F)n(C)c2=O)ccc1Cl`, the outcome was inactive.
As for `CC1(C)C(C=C(Cl)Cl)C1C(=O)OC(C#N)c1cccc(Oc2ccccc2)c1` (stereo not given), the outcome was inactive.
Take `CNC(=O)N(C)c1nnc(C(C)(C)C)s1`: the result was inactive.
Regarding `COc1cc(Cl)c(OC)cc1Cl`, the result was inactive.
Still for that read-out and setting: next, `CCOc1nc(F)cc2nc(S(=O)(=O)Nc3c(Cl)cccc3Cl)nn12`: “inactive”; `COc1ccc(-c2ccccc2)cc1NNC(=O)OC(C)C`: “inactive”; `Clc1nc(Cl)nc(Nc2ccccc2Cl)n1`: “inactive”.
In the case of `Cc1nc(N(C)C)nc(OC(=O)N(C)C)c1C`, the outcome was inactive.
Take `CS(=O)(=O)c1cc(C(F)(F)F)ccc1C(=O)c1cnoc1C1CC1`: the result was inactive.
Same read-out and setting: under `COc1cc(OC)nc(NC(=O)NS(=O)(=O)c2ncccc2OCC(F)(F)F)n1` stands “inactive”; under `CCOC(=O)C(C)OC(=O)c1cc(Oc2ccc(C(F)(F)F)cc2Cl)ccc1[N+](=O)[O-]` (stereo not given), “inactive”; under `CN/C(=N\[N+](=O)[O-])NCc1cnc(Cl)s1`, “inactive”.
On the same count and under the same terms, next, `CC(C)Oc1cccc(NC(=O)c2ccccc2C(F)(F)F)c1`: “inactive”.
On to `N#Cc1c(Cl)cccc1Cl`, for which the outcome was inactive.
Turning to `COP(=S)(OC)Oc1ccc([N+](=O)[O-])c(C)c1`, the result was inactive.
The same measure, in the same setting: under `COP(=S)(OC)SCn1nnc2ccccc2c1=O` stands “inactive”.
On to `CCN(CC)c1nc(C)cc(OP(=S)(OC)OC)n1`, for which the AC50 is 19.9 µM (active).
Turning to `CS(=O)(=O)c1ccc(C(=O)C2C(=O)CCCC2=O)c([N+](=O)[O-])c1`, the outcome was inactive.
Regarding `CCOc1nc(C(Cl)(Cl)Cl)ns1`, the outcome was inactive.
On the same count and under the same terms, under `COC(=O)NS(=O)(=O)c1ccc(N)cc1` stands “inactive”; under `CCN(CC)C(=O)C(C)Oc1cccc2ccccc12` (stereo not given), “inactive”; under `CCOP(=O)(OCC)Oc1nc(Cl)c(Cl)cc1Cl`, “inactive”.
Consider `COCC(C)N(C(=O)CCl)c1c(C)csc1C` (stereo not given), for which the result was inactive.
The same measure, in the same setting: next, `O=C(Nc1ccccc1-c1ccc(Cl)cc1)c1cccnc1Cl`: “inactive”.
For `CCSC(=O)N1CCCCCC1`, the outcome was inactive.
`CSC(=O)c1c(C(F)F)nc(C(F)(F)F)c(C(=O)SC)c1CC(C)C`: the AC50 is 31.9 µM (active).
On to `O=C(O)c1c(Cl)ccc2cc(Cl)cnc12`, for which the result was inactive.
`Cc1c(COC(=O)[C@@H]2[C@H](/C=C(\Cl)C(F)(F)F)C2(C)C)cccc1-c1ccccc1`: the result was inactive.
The same measure, in the same setting: under `COC(=O)N(C(=O)N1CO[C@@]2(C(=O)OC)Cc3cc(Cl)ccc3C2=N1)c1ccc(OC(F)(F)F)cc1` stands “inactive”; under `CCOc1cc(C(C)(C)C)ccc1C1COC(c2c(F)cccc2F)=N1` (stereo not given), “inactive”.
Still for that read-out and setting: under `Cc1cnc(C2=NC(C)(C(C)C)C(=O)N2)c(C(=O)O)c1` (stereo not given) stands “inactive”.
